We go through seven compounds from PubChem BioAssay (EPA / NIEHS).

Broadly, the AC50 is the midpoint of the concentration-response curve, whichever way the signal moves.

Active and inactive are the calls of the source. How the source made its calls: active means hit-call score of the fitted dose curve at least 0.9, where 1 is the maximum; inactive means score below 0.9.

Read-out in test [1]: Human Leukocyte Antigen - DR isotype (HLADR), HLA-DRA (gene 3122)
The test can be described thus: BSK_CASM3C_HLADR: BioMAP Diversity Plus: CASM3C Assay for Human Leukocyte Antigen - DR isotype (HLADR) Biomarker Activity (AID 2283043).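 Further: cell-surface HLA-DR protein level quantified by ELISA.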 The conditions noted are these: primary human coronary artery smooth muscle cells; actives raise or lower the signal.

Read-out in test [2]: Macrophage colony-stimulating factor (MCSF), CSF1 (gene 1435)
The test can be described thus: BSK_CASM3C_MCSF: BioMAP Diversity Plus: CASM3C Assay for Macrophage colony-stimulating factor (MCSF) Biomarker Activity (AID 2283044).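 Further: M-CSF protein amount quantified by ELISA after 24 h exposure.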 The following applies: primary human coronary artery smooth muscle cells; actives raise or lower the signal.

Read-out in test [3]: Low-density lipoprotein receptor (LDLR), LDLR (gene 3949)
Description: BSK_CASM3C_LDLR: BioMAP Diversity Plus: CASM3C Assay for Low-density lipoprotein receptor (LDLR) Biomarker Activity (AID 2283045).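 Further: LDLR protein level on the cell surface quantified by ELISA.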 The conditions noted are these: primary human coronary artery smooth muscle cells; actives raise or lower the signal.

Read-out in test [4]: Monocyte Chemoattractant Protein-1 (MCP1), CCL2 (gene 6347)
The test can be described thus: BSK_CASM3C_MCP1: BioMAP Diversity Plus: CASM3C Assay for Monocyte Chemoattractant Protein-1 (MCP1) Biomarker Activity (AID 2283046).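 Further: MCP-1 level quantified by ELISA 24 h after dosing.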 The conditions noted are these: primary human coronary artery smooth muscle cells; actives raise or lower the signal.

A short description of test [5]: BSK_CASM3C_Proliferation: Cell Proliferation Assessment in the BioMAP Diversity Plus: CASM3C Assay (AID 2283047).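 Further: sulforhodamine B total protein stain as relative cell number at 560 nm; sub-confluent cells exposed 48 h before staining; fitted both ways against DMSO so gain or loss of cell number.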 The conditions noted are these: primary human coronary artery smooth muscle cells.
Read-out in test [6]: Monokine induced gamma interferon (MIG), CXCL9 (gene 4283)
The test can be described thus: BSK_CASM3C_MIG: BioMAP Diversity Plus: CASM3C Assay for Monokine induced gamma interferon (MIG) Biomarker Activity (AID 2283048).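 Further: MIG protein level measured by ELISA.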 The conditions noted are these: primary human coronary artery smooth muscle cells; actives raise or lower the signal.

Read-out in test [7]: serum amyloid A (SAA), SAA1 (gene 6288)
The test can be described thus: BSK_CASM3C_SAA: BioMAP Diversity Plus: CASM3C Assay for serum amyloid A (SAA) Biomarker Activity (AID 2283049). The following applies: primary human coronary artery smooth muscle cells; actives raise or lower the signal.

Test [8] can be described thus: BSK_CASM3C_SRB: Viability Assessment in the BioMAP Diversity Plus: CASM3C Assay (AID 2283050).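 Further: cells exposed to compound for 24 h.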 The following applies: primary human coronary artery smooth muscle cells.
Read-out in test [9]: Thrombomodulin, THBD (gene 7056)
The test can be described thus: BSK_CASM3C_Thrombomodulin: BioMAP Diversity Plus: CASM3C Assay for Thrombomodulin Biomarker Activity (AID 2283051).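 Further: thrombomodulin protein level measured by ELISA 24 h after dosing.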 The conditions noted are these: primary human coronary artery smooth muscle cells; actives raise or lower the signal.

Read-out in test [10]: Tissue Factor, F3 (gene 2152)
The test can be described thus: BSK_CASM3C_TissueFactor: BioMAP Diversity Plus: CASM3C Assay for Tissue Factor Biomarker Activity (AID 2283052).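 Further: cell surface tissue factor protein level read by ELISA.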 The following applies: primary human coronary artery smooth muscle cells; actives raise or lower the signal.

Read-out in test [11]: Interferon-gamma inducible Protein 10 (IP10), CXCL10 (gene 3627)
Description: BSK_hDFCGF_IP10: BioMAP Diversity Plus: hDFCGF Assay for Interferon-gamma inducible Protein 10 (IP10) Biomarker Activity (AID 2283053). The conditions noted are these: primary human foreskin fibroblasts; actives raise or lower the signal. The method in brief: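 IP-10 levels, quantified by ELISA, are taken from human foreskin fibroblast cultures 24 h after chemical treatment, with DMSO serving as negative control and baseline for bidirectional analysis.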

Read-out in test [12]: Urokinase-type plasminogen activator receptor (uPAR), PLAUR (gene 5329)
The test can be described thus: BSK_CASM3C_uPAR: BioMAP Diversity Plus: CASM3C Assay for Urokinase-type plasminogen activator receptor (uPAR) Biomarker Activity (AID 2283054).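 Further: cell-surface uPAR protein level quantified by ELISA.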 The following applies: primary human coronary artery smooth muscle cells; actives raise or lower the signal.

Read-out in test [13]: Vascular cell adhesion molecule 1 (VCAM1), VCAM1 (gene 7412)
Description: BSK_CASM3C_VCAM1: BioMAP Diversity Plus: CASM3C Assay for Vascular cell adhesion molecule 1 (VCAM1) Biomarker Activity (AID 2283055).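 Further: VCAM-1 protein level quantified by ELISA on the cells.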 The following applies: primary human coronary artery smooth muscle cells; actives raise or lower the signal.

Read-out in test [14]: Collagen III, COL3A1 (gene 1281)
The test can be described thus: BSK_hDFCGF_CollagenIII: BioMAP Diversity Plus: hDFCGF Assay for Collagen III Biomarker Activity (AID 2283056). The following applies: primary human foreskin fibroblasts; actives raise or lower the signal. Put shortly: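 Human foreskin fibroblast primary cultures sampled 24 h after dosing; Collagen III quantified by ELISA. Signal fitted bidirectionally against DMSO baseline.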

Read-out in test [15]: Epidermal growth factor receptor (EGFR), EGFR (gene 1956)
Description: BSK_hDFCGF_EGFR: BioMAP Diversity Plus: hDFCGF Assay for Epidermal growth factor receptor (EGFR) Biomarker Activity (AID 2283057). The following applies: primary human foreskin fibroblasts; actives raise or lower the signal. Put shortly:
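Measured by ELISA: EGFR levels on primary human foreskin fibroblasts 24 h after chemical treatment, analysed relative to DMSO with bidirectional fitting.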

Read-out in test [16]: Interleukin-8 (IL8), CXCL8 (gene 3576)
Description: BSK_hDFCGF_IL8: BioMAP Diversity Plus: hDFCGF Assay for Interleukin-8 (IL8) Biomarker Activity (AID 2283058). The conditions noted are these: primary human foreskin fibroblasts; actives raise or lower the signal. The method in brief: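 Primary human foreskin fibroblasts (hDFCGF system) dosed with chemical; IL-8 measured by ELISA 24 hours later. Bidirectional curve fitting relative to DMSO baseline; cytotoxicity tracked in parallel cultures by SRB total protein staining.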

Test [17] can be described thus: BSK_hDFCGF_Proliferation: Cell Proliferation Assessment in the BioMAP Diversity Plus: hDFCGF Assay (AID 2283059).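 Further: curves fitted for both rise and fall of signal versus DMSO baseline.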 The conditions noted are these: primary human foreskin fibroblasts. Put shortly:
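Primary human foreskin fibroblasts, sub-confluent; […]; 10% TCA fix, 0.1% SRB stain, A560 total protein. Gain/loss fitted bidirectionally vs DMSO control.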

The nature of test [18]: BSK_hDFCGF_SRB: Viability Assessment in the BioMAP Diversity Plus: hDFCGF Assay (AID 2283061).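 Further: cells exposed to compound for 24 h before the read.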 The following applies: primary human foreskin fibroblasts. Put shortly:
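Human foreskin fibroblasts in 96-well plates were treated 24 h. Total protein was measured by 0.1% SRB staining after 10% TCA fixation, read at 560 nm. Data were fitted bidirectionally against DMSO.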

Read-out in test [19]: TIMP metallopeptidase inhibitor 1 (TIMP1), TIMP1 (gene 7076)
Description: BSK_hDFCGF_TIMP1: BioMAP Diversity Plus: hDFCGF Assay for TIMP metallopeptidase inhibitor 1 (TIMP1) Biomarker Activity (AID 2283062). The following applies: primary human foreskin fibroblasts; actives raise or lower the signal. The method in brief:
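Human foreskin fibroblast primary cultures dosed for 24 h; secreted/surface TIMP-1 quantified by ELISA. Bidirectional curve fitting against DMSO baseline; cytotoxicity tracked in parallel cultures by SRB total-protein staining.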

Read-out in test [20]: Macrophage colony-stimulating factor (MCSF), CSF1 (gene 1435)
Description: BSK_hDFCGF_MCSF: BioMAP Diversity Plus: hDFCGF Assay for Macrophage colony-stimulating factor (MCSF) Biomarker Activity (AID 2283060). The following applies: primary human foreskin fibroblasts; actives raise or lower the signal. The method in brief: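 Human foreskin fibroblast primary cultures; M-CSF measured by ELISA 24 hours after chemical dosing. Bidirectional fitting relative to DMSO, with overt cytotoxicity tracked by parallel SRB total-protein staining (0.1% SRB, 10% TCA fixation, 560 nm).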

With `O=S1(=O)CCCO1`, the outcome in [1], in [2], in test [3], in test [4], in test [5] and in test [6] was inactive. For the same compound, the result in [7], in [8], in test [9], in test [10], in [11] and in test [12] was inactive. In addition, the outcome in test [13], in test [14], in test [15], in [16], in test [17] and in [18] was inactive. Further, the outcome in test [19] was inactive.

As for `Cc1ncc([C@@H](CCCCCCc2ccc3c(n2)NCCC3)CC(=O)O)cn1`, the outcome in test [1], in test [2], in test [3], in test [4], in test [6] and in [7] was inactive. For the same compound, the result in test [8], in test [9], in test [10], in test [11], in test [13] and in test [14] was inactive. Moreover, the result in test [15], in test [16], in test [17], in test [20] and in test [18] was inactive. For the same compound, the AC50 was 3.97 µM (active) in [5] and 0.148 µM (active) in test [12].

Consider `COCc1nnc(-c2ccc[n+]([O-])c2)n1-c1c(Cl)c(Cl)cc2[nH]c(=O)c(=O)[nH]c12`, for which the result in test [1], in test [2], in test [3], in test [4], in test [5] and in test [6] was inactive. In addition, the result in [7], in test [8], in [9], in test [10], in [11] and in test [12] was inactive. For the same compound, the result in test [13], in [15], in test [16], in test [17], in [20] and in test [18] was inactive.

Regarding `CCCCCCCC/C=C\CCCCCCCC(=O)OC[C@@H](O)[C@H]1OC[C@H](O)[C@H]1O`, the outcome in [1], in test [2], in test [3], in test [4], in [5] and in [6] was inactive. Besides, the result in [7], in test [8], in [9], in test [10], in test [11] and in [12] was inactive. For the same compound, the result in test [13], in test [14], in test [16], in test [17] and in test [18] was inactive.

As to `COc1cc(C(C)C)c2c(c1)S(=O)(=O)N(COc1cc(=O)n3cccc(OCCN4CCCCC4)c3n1)C2=O`, the result in test [1], in test [2], in test [4], in test [6], in test [7] and in [8] was inactive. Moreover, the result in test [9], in test [10], in test [12], in test [14], in [16] and in [19] was inactive. In addition, the half-maximal activity concentration (AC50) in test [3] is 3.65 µM (active); in test [5] it was 6.18 µM (active); in test [11] it was 6.1 µM (active); in test [13], 5 µM (active); in [17] it was 5.44 µM (active); in test [20] it was 3.29 µM (active). Further, the AC50 in test [18] was 8.05 µM (active).

On to `Cn1cc[nH]c1=S`, for which the result in test [1], in [2], in test [3], in [4], in test [5] and in test [6] was inactive. Further, the result in [7], in test [8], in [9], in test [10], in test [11] and in test [12] was inactive. The result in [13], in [14], in test [16], in [17], in [20] and in test [18] was inactive.

`CCCCCCCCCCCCCCO`: the result in [1] and in [15] was inactive. In addition, the AC50 was 31.3 µM (active) in [2]; 32.3 µM (active) in [3]; 32.4 µM (active) in test [4]; 38 µM (active) in [5]; 29.5 µM (active) in [6]; 31 µM (active) in test [7]. Moreover, the AC50 in [8] is 30.2 µM (active); in test [9] it was 31.5 µM (active); in test [10], 31.5 µM (active); in test [11], 28.3 µM (active); in test [12], 33.3 µM (active); in [13] it was 20 µM (active). In addition, the AC50 in test [14] is 11 µM (active); in test [16], 33.3 µM (active); in test [17], 12.2 µM (active); in test [18], 30.2 µM (active).
